From PubChem BioAssay
A selection: hits, their analogues and other compounds. The true share with any hit is near 6.8%.
PTAP TSG101 blk: qHTS Assay for Iinhibitors of HIV-1 Budding by Blocking the Interaction of PTAP/TSG101. Fluorescence polarization, FITC-PTAP peptide / Tsg101 binding. Potency, µM (highest dose often 115 µM), for inactives: at the top dose activity change, negative = inhibition, most hits filed as inhibitors. 340,000 tested, under 10 active. AID 493005, 2010; active = well fitted inhibition curve with a large enough effect in the main read-out, with a control signal flat, not every such curve was filed as active; inconclusive = small, poorly fitted or top-dose-only effect, or effect the other way, or a change in a side signal; inactive = no such curve, though single readings can be large or run the other way; note: % of control where 0% means no effect
Target sequence (Q99816 whole entry, looked up): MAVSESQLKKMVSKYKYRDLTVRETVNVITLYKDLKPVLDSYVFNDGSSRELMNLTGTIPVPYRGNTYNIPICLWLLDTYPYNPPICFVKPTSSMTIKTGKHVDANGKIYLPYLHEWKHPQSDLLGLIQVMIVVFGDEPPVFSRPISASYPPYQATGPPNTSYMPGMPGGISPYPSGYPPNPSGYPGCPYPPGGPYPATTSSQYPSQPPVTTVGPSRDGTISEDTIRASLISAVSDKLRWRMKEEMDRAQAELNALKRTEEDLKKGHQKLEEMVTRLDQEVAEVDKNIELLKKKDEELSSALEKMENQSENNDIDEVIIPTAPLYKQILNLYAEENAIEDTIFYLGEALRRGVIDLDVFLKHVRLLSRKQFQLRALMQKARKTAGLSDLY
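Tsg101 binding domain (10 uM final) was mixed with compound and a FITC-labeled PTAP peptide (50 nM final) in HEPES pH 7.5 buffer with NaCl, Tween 20, EDTA and TCEP; fluorescence polarization was read after 20 min at r.t.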
MCF10A rereplic: A quantitative high throughput screen for small molecules that induce DNA re-replication in MCF 10a normal breast cells; hit rate 2.9% among 350,000; Potency, µM (highest dose often 46.1 µM), inactives show at the highest dose activity, positive = re-replication, actives largely listed as activators; MCF 10A DNA re-replication, Hoechst nuclear intensity, 48 h; AID 624296, 2012; note: % of control where 0% means no effect; nearly all actives have a fitted effect of over 50% in size
PINK1 modulator: A Quantitative High throughput Screen to Identify Chemical Modulators of PINK1 Expression; PINK1 immunofluorescence, high-content cytometry, 24 h; Potency, µM (doses to about 76.6 µM), inactives show at the highest dose activation (PINK1 increase), usual class: activators; hit rate 0.2% among 410,000; AID 624263, 2012; active = well fitted activation curve with a large enough effect; inconclusive = small, poorly fitted or top-dose-only effect; cell line not stated here; note: % of control where 0% means no effect; nearly all actives have a fitted effect of over 65% in size
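A stable cell line was treated with compounds at 5 concentrations for 24 hours, with CCCP as control. PINK1 levels and mitochondrial localization were measured by immunofluorescence with mitochondrial, cell and nuclear markers after fixation, read by laser-scanning cytometry.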
SW480 rereplic: A quantitative high throughput screen for small molecules that induce DNA re-replication in SW480 colon adenocarcinoma cells; Potency, µM (doses to about 46.1 µM), for the others: at the top dose re-replication activation, actives largely listed as activators; hit rate 1.8% among 340,000; SW480 DNA re-replication, Hoechst DNA content imaging, 48 h; AID 624297, 2012; note: % of control where 0% means no effect; nearly all actives have a fitted effect of over 55% in size
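Quantitative HTS format with DMSO vehicle controls; 48 hr drug incubation at 37 C, then 40 min Hoechst staining and scanning imager measurement at 405 nm excitation.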
KB-3-1 tox: qHTS assay for MDR1-selective chemotherapeutics: Primary screen using the parental adenocarcinoma cell KB-3-1; KB-3-1 viability, CellTiter-Glo ATP luminescence, 72 h; Potency, µM (top dose mostly 46.1 µM), actives largely listed as cytotoxic; hit rate 1.4% among 400,000; note: % is set by controls: 0 for no effect and ±100 for the full control effect; nearly all actives have a fitted effect of over 60% in size
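Using CellTiter-Glo luminescence, growth of non-resistant KB-3-1 adenocarcinoma cells is assessed 72 h after pin-tool compound addition at 37 °C. Normalized responses across the concentration series yield fitted curves.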
KB-V1 MDR tox: qHTS assay for MDR1-selective chemotherapeutics: Primary screen using the drug-selected MDR subline cells KB-V1 | KB-V1 MDR cells viability, CellTiter-Glo, 72 h | Potency, µM (series often up to 46.1 µM), hits mostly cytotoxic | hit rate 3.4% among 400,000 | AID 1347076, 2019; note: % is set by controls: 0 for no effect and ±100 for the full control effect; nearly all actives have a fitted effect of over 60% in size
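Drug-selected KB-V1 cells, grown in DMEM lacking phenol red with 10% FBS, receive compound titrations; after three days at 37 degrees C, surviving cell ATP is quantified by CellTiter-Glo luminescence and responses normalized and curve-fitted.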
Numbers without * were called inactive; [ ] = dose if it differs, or a comment. Unless noted, calls come from the whole dose curve; as a rule, active = well fitted curve in the direction sought with a large enough effect; inconclusive = small, poorly fitted or top-dose-only effect, or another doubt; inactive = no such curve, though single readings can be large; an effect the other way counts as inactive or inconclusive. Potency is the fitted concentration of half-maximal effect.

Screening Nc1c(C(=O)Nc2ccc3c(c2)OCCO3)nnn1Cc1ccc(Br)cc1 returned PTAP TSG101 blk 1%, MCF10A rereplic -1%, PINK1 modulator 15%, SW480 rereplic 5%, KB-3-1 tox inactive and KB-V1 MDR tox inactive.
For CSc1ccc(COC(=O)c2cc([N+](=O)[O-])ccc2N2CCOCC2)cc1 the results were PTAP TSG101 blk 1%, MCF10A rereplic inconclusive, PINK1 modulator 5%, SW480 rereplic 0.058µM*, KB-3-1 tox 0.15µM* and KB-V1 MDR tox 0.41µM*.
Screening COc1ccc(-c2cc(C(=O)Nc3c(Cl)cccc3Cl)no2)cc1OC returned PINK1 modulator 2%, KB-3-1 tox inactive and KB-V1 MDR tox inactive.
`COc1ccccc1/C=C/C(=O)c1ccccc1` gave PTAP TSG101 blk -8%, MCF10A rereplic 26µM*, PINK1 modulator -1%, SW480 rereplic inconclusive, KB-3-1 tox inactive and KB-V1 MDR tox inactive.
O=C(CN1CCN(CC(=O)Nc2ccc3c(c2)OC2(CCCCC2)O3)CC1)Nc1cccc(F)c1 was read as PTAP TSG101 blk -3%, MCF10A rereplic inconclusive, PINK1 modulator 17%, SW480 rereplic 8%, KB-3-1 tox inactive and KB-V1 MDR tox 5.8µM*.
`C#CCOCCOCCOCCNc1nc(N2CCN(C(=O)Cn3cc(CCCCN)nn3)CC2)nc(N2CCN(C(=O)Cn3cc(CC(C)O)nn3)CC2)n1` (centres undefined) gave PTAP TSG101 blk 1%, MCF10A rereplic 8%, PINK1 modulator -1%, SW480 rereplic -12%, KB-3-1 tox inactive and KB-V1 MDR tox inconclusive.
Screening COc1cc(C(=O)O/N=C2\C=CC(=O)C(C)=C2)cc(OC)c1OC returned PTAP TSG101 blk -2%, MCF10A rereplic inconclusive, PINK1 modulator -1%, SW480 rereplic 5.8µM*, KB-3-1 tox inconclusive and KB-V1 MDR tox inconclusive.
For Cc1ccccc1OCC(=O)Nc1ccc(N2CCN(C)CC2)c(Cl)c1 the results were PTAP TSG101 blk -6%, MCF10A rereplic 15µM*, PINK1 modulator 10%, SW480 rereplic inconclusive, KB-3-1 tox inactive and KB-V1 MDR tox inactive.
Screening CCOc1ccc(NS(=O)(=O)c2ccc(OCC)c3ncccc23)cc1 returned PTAP TSG101 blk 0%, MCF10A rereplic inconclusive, PINK1 modulator 20%[38.3 µM], SW480 rereplic 21µM*, KB-3-1 tox inconclusive and KB-V1 MDR tox 13µM*.
For CC12CN3CC(c4ccccc4)(CN(C1)C3c1ccc(O)cc1)C2=O (centres undefined) the results were PINK1 modulator -1%, KB-3-1 tox inactive and KB-V1 MDR tox inconclusive.
CCc1ccc(C2NC(=S)NC3=C2C(=O)N(c2ccccc2OC)C(c2ccc(CC)cc2)N3)cc1 (centres undefined) was read as PTAP TSG101 blk -3%, MCF10A rereplic inconclusive, PINK1 modulator 2%, SW480 rereplic inconclusive, KB-3-1 tox inactive and KB-V1 MDR tox inconclusive.
For OCCNCc1cc(Br)ccc1OCc1ccccc1 the results were PTAP TSG101 blk -2%, MCF10A rereplic 21%, PINK1 modulator 20%, SW480 rereplic -6%, KB-3-1 tox inactive and KB-V1 MDR tox 15µM*.
CC(C)(C)OC(=O)N1CCC(c2c(C(=O)N3CCN(c4ccccn4)CC3)cnn2-c2ccc(F)cc2)CC1 was read as PINK1 modulator -1%, KB-3-1 tox inactive and KB-V1 MDR tox inactive.
`Cc1cc(=O)n2nc(N3CCCC(C(=O)NCc4ccc(F)cc4)C3)sc2n1` (centres undefined) gave PTAP TSG101 blk -4%, MCF10A rereplic -1%, PINK1 modulator 0%, SW480 rereplic -3%, KB-3-1 tox inactive and KB-V1 MDR tox inactive.
CCc1cc2c3c([nH]c2cc1S(=O)(=O)N1CCC2(CC1)OCCO2)CCCC3=O was read as PTAP TSG101 blk 0%, MCF10A rereplic 9%, PINK1 modulator 2%, SW480 rereplic -21%, KB-3-1 tox inactive and KB-V1 MDR tox inactive.
O=C(CCNS(=O)(=O)c1ccccc1F)N1CCN(C(c2ccccc2)c2ccccc2)CC1 was read as PTAP TSG101 blk -1%, MCF10A rereplic inconclusive, PINK1 modulator -4%, SW480 rereplic inconclusive, KB-3-1 tox inconclusive and KB-V1 MDR tox 8.2µM*.
`CCOC(=O)C1=C(C)NC(=O)NC1/C(C)=C/c1ccccc1` (centres undefined) gave PTAP TSG101 blk -2%, MCF10A rereplic 10%, PINK1 modulator -3%[38.3 µM], SW480 rereplic -2%, KB-3-1 tox inactive and KB-V1 MDR tox 21µM*.
For Cc1noc(/C=C/N(C)C)c1S(=O)(=O)N1CCc2ccccc21 the results were PTAP TSG101 blk 0%, MCF10A rereplic 18µM*, PINK1 modulator 10%, SW480 rereplic 14%, KB-3-1 tox inactive and KB-V1 MDR tox inactive.
For CCCS(=O)(=O)N1CCC(C(=O)NCCOC)CC1 the results were PINK1 modulator -5%, KB-3-1 tox inactive and KB-V1 MDR tox inconclusive.
COc1ccccc1CNC(=O)c1cnn(-c2nccc(-c3cccs3)n2)c1C was read as PINK1 modulator 3%.
COc1cccc(C(=O)Nc2nc(-c3nnn(-c4cccc(Cl)c4C)c3C)ns2)c1 was read as PINK1 modulator 4%, KB-3-1 tox 15µM* and KB-V1 MDR tox inactive.
Screening CCN1CCN(CCNC(=O)c2ccc(/C=C3/Sc4ccccc4N(Cc4ccccc4C)C3=O)cc2)CC1 returned PTAP TSG101 blk -3%, MCF10A rereplic 18µM*, PINK1 modulator -1%, SW480 rereplic 7.3µM*, KB-3-1 tox inconclusive and KB-V1 MDR tox inactive.
`Cc1ncsc1C(=O)N1N=C2/C(=C/c3ccccc3)CCCC2C1c1ccccc1` (centres undefined) gave PTAP TSG101 blk -2%, MCF10A rereplic 18%, PINK1 modulator 3%, SW480 rereplic inconclusive, KB-3-1 tox inconclusive and KB-V1 MDR tox 21µM*.
For CCCC[n+]1ccn(-c2nc3ccccc3nc2[N-]S(=O)(=O)c2ccc(Br)cc2)c1 the results were PTAP TSG101 blk -4%, MCF10A rereplic inconclusive, PINK1 modulator 4%, SW480 rereplic 18µM*, KB-3-1 tox inactive and KB-V1 MDR tox inactive.
Cc1ccccc1Cn1ccc(NC(=O)c2cc3nc(-c4ccco4)cc(C(F)(F)F)n3n2)n1 was read as PTAP TSG101 blk -2%, MCF10A rereplic 8.2µM*, PINK1 modulator 5%, SW480 rereplic inconclusive, KB-3-1 tox inactive and KB-V1 MDR tox inactive.
For COc1ccc(CN2C(=O)C(NC(=O)c3ccccc3C)(C(F)(F)F)N=C2c2ccccc2)cc1 (centres undefined) the results were PINK1 modulator 1%, KB-3-1 tox inactive and KB-V1 MDR tox inactive.
